Measurements reported in PubChem BioAssay (NCI).
Several values for one entry are separate records, joined by “and”; a condition that tells them apart may be missing. Equal entries are not always repeated. About 83,000 compounds went through this panel and 20% of them were active in at least one assay; those are over-represented in the sample as a whole.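 Interpretation: 100, growth as untreated; towards 0, rising growth inhibition; 0, no net growth; 0 to -100, cell death. Compounds scoring below 10 were considered active.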 A number with no mark means an inactive call. Activity calls are given as the source filed them.

How the values were obtained:
Assay in all cases: NCI-60 one-dose screen, 48 h (100 = growth as untreated, 0 = no growth, -100 = all killed)
Settings in all cases: 10 µM unless noted
T-47D breast = test system: T-47D breast
BT-549 breast = test system: BT-549 breast
MDA-MB-435 melanoma = test system: MDA-MB-435 melanoma
SW-620 colon = test system: SW-620 colon
MCF7 breast = test system: MCF7 breast
HCT-116 colon = test system: HCT-116 colon
HCC-2998 colon = test system: HCC-2998 colon
KM12 colon = test system: KM12 colon
MDA-MB-468 breast = test system: MDA-MB-468 breast

Row | Compound | growth (T-47D breast) | growth (BT-549 breast) | growth (MDA-MB-435 melanoma) | growth (SW-620 colon) | growth (MCF7 breast) | growth (HCT-116 colon) | growth (HCC-2998 colon) | growth (KM12 colon) | growth (MDA-MB-468 breast)
1 | Cn1cc(-c2cc3nc(-c4c[nH]c5ccc(Br)cc45)cc(N)n3n2)c2ccccc21 | -60.8% (active) | -63.6% (active) | -88.6% (active) | -63.5% (active) | -87.2% (active) | -90.6% (active) | -82.4% (active) | -83% (active) | -70.3% (active)
2 | N/C(=N\c1nc2ccccc2s1)NC(=O)Nc1ccc(Cl)cc1Cl | -10.7% (active) | -17.6% (active) | -97.3% (active) | -67.9% (active) | -4.93% (active) | -79.6% (active) | -25.4% (active) | -64.4% (active) | -48.6% (active)
3 | NS(=O)(=O)c1ccc(NNC(=O)CCC(=O)c2ccccc2)cc1 | 87.5% | 104% | 105% | 102% | 90.5% | 99% | 109% | 104% | 93.3%
4 | CCN(CC)CCOc1ccc(Nc2ncc3cc(-c4ccc(O)c(C#N)c4)c(=O)n(C)c3n2)cc1 | 36.5% | 112% | 29.9% | 110% | 16.8% | 32.9% | 111% | 72.4% | 63.5%
5 | COc1cc2c(c(OC)c1OC)C(=O)CC(c1cccc(NC(=O)[C@@H](N)CC(C)C)c1)O2 (some centres not stated) | 86% | 94.3% | 91.2% | 107% | 86.8% | 101% | 117% | 97.2% | 89.3%
6 | O=C(N=Nc1c(O)[nH]c2ccc(Cl)cc12)c1ccc2nc(-c3ccccc3)[nH]c2c1 | 30.1% | 109% | 79.7% | 17.8% | 4.1% (active) | 59.4% | 10.3% | 91.2% | -31.3% (active)
7 | CCN(CC)c1ccnc(CNCCSC(c2ccccc2)(c2ccccc2)c2ccc(OC)cc2)c1 | -15.8% (active) | -25.4% (active) | -63.8% (active) | -66.6% (active) | -50.8% (active) | -78.6% (active) | -80.5% (active) | -49.8% (active) | -64.1% (active)
8 | O=C(CN1C(=O)/C(=C/c2ccccc2F)SC1=S)N1CCOCC1 | 61.4% | 111% | 94.1% | 32.6% | 35.3% | 45.3% | 116% | 99.1% | -7.25% (active)
9 | CCOC(=O)C1=C(N)N(c2ccccc2)C2=C(C(=O)CC(C)(C)C2)C1c1ccc(N2CCOCC2)cc1 (configuration not stated) | 93.7% | 103% | 104% | 101% | 90.7% | 99.1% | 108% | 105% | 89.6%
10 | Cc1cc2c(cc1Cl)C(=O)/C(=C/c1ccccc1)O2 | -22.8% (active) | -3.52% (active) | 19.7% | 33.9% | 17.5% | 18.1% | 63.6% | 17.8% | 0.644% (active)
11 | O=C(c1ccccc1)c1ccc2nc(-c3cccc(Cl)c3)[nH]c2c1 | 98.6% | 105% | 106% | 108% | 105% | 103% | 110% | 108% | 105%
12 | Cc1ccc(C(=O)NN2C(=O)/C(=C/C=C/c3ccc([N+](=O)[O-])o3)SC2=S)cc1 | -61.1% (active) | -90% (active) | -66.3% (active) | -69.1% (active) | -49.2% (active) | -77.7% (active) | -90% (active) | -83.2% (active) | -85.7% (active)
13 | COCOc1ccc2c(=O)c(C)c(C(=O)N[C@@H](Cc3ccccc3)C(O)C(=O)NCCc3ccc(OC)cc3)oc2c1 (some centres not stated) | 97.1% | 122% | 115% | 114% | 103% | 104% | 125% | 108% | 95.2%
14 | CC12CC[C@@H]3[C@]4(C)COC(c5c(F)cccc5F)O[C@@H]4CC[C@@]3(C)[C@@H]1CC(C1=CCOC1=O)O2 (some centres not stated) | 55% | 48.3% | 86.1% | 100% | 58.4% | 49.1% | 76.7% | 72.6% | 52.1%
15 | Nc1nnc(-c2c[nH]c3ncc(Br)cc23)c(-c2c[nH]c3ccc(F)cc23)n1 | 38.2% | 54.4% | 26% | 20.9% | 18.6% | 26% | 45.9% | 30.5% | 13.1%
16 | Cc1ccc(C2CC(c3ccc(S(=O)(=O)NCCNc4nc(Nc5ccc(F)cc5)nc(N(C)C)n4)cc3)=Nc3c(N)nc(N)nc3N2)cc1 (configuration not stated) | 53% | 58% | 55.2% | 54.1% | 18.7% | 27.2% | 32.4% | 40.9% | -12.8% (active)
17 | CN(C)c1nc(NCCNS(=O)(=O)c2ccc(C3=Nc4c(N)nc(N)nc4NC(c4ccc(F)cc4)C3)cc2)nc(Nc2ccc(F)cc2)n1 (configuration not stated) | 40.6% | 48.7% | 31% | 39.4% | 5.29% (active) | 30.6% | 28.6% | 24.5% | -40.7% (active)
18 | COc1ccc(C(=O)/C=C/c2ccc(OCc3ccccc3)c(OC)c2)cc1OC | 30.4% | 12.6% | 30.9% | 10.4% | 10.5% | 12.3% | 15.2% | 16% | 23.8% and 11.1%
19 | CCCCn1c(O)c(N=Nc2nc(-c3cc4ccccc4oc3=O)cs2)c2cc(Br)ccc21 | 107% | 132% | 111% | 114% | 89.8% | 107% | 111% | 114% | 113%
20 | COc1ccc(NC(=O)Nc2ccc(OCc3ccc(F)cc3)cc2)cc1 | 84.7% | 84.9% | 83% | 73.6% | 57.6% | 58.1% | 90.8% | 93.3% | 77.5%
21 | Nc1nnc(-c2c[nH]c3ccc(Br)cc23)c(-c2c[nH]c3ncc(Br)cc23)n1 | 16.7% | 35.4% | 30.3% | 50.2% | 12.3% | 17.1% | 48.5% | 32.6% | 26.1%
22 | COc1ccc(C(=O)/C=C/c2ccc(Oc3nc(Nc4ccc(F)cc4)nc(N(C)C)n3)c(OC)c2)cc1 | 19.7% | -4.17% (active) | 51.4% | 12.4% | 15.6% | 0.959% (active) | 100% | 70.2% | 40.6%
23 | COc1ccc(/C=N/NC(=O)Cn2nc(Cc3ccc(OC)cc3)c3onc(C)c3c2=O)cc1 | 40.7% | 36.9% | 62% | 56.6% | 45% | 32.3% | 6.89% (active) | 53% | 67.4%
24 | COc1ccc(-c2c(Nn3cnnn3)no[n+]2[O-])cc1 | 48.8% | 61.1% | 44.4% | 41.5% | 31% | 23.8% | 56.2% | 68.2% | 46.3%
25 | NC(=S)Nc1cccc(NC(N)=S)c1 | 86.8% | 115% | 97.3% | 107% | 91.7% | 107% | 117% | 87.6% | 86.5%
26 | Cc1sc(C(NC(=O)OCCn2c([N+](=O)[O-])cnc2C)C(F)(F)Cl)nc1-c1ccc(OC(F)(F)F)cc1 (configuration not stated) | -66.1% (active) | -92.2% (active) | -43.7% (active) | -67.1% (active) | -85.1% (active) | -80.3% (active) | -96.6% (active) | -61.9% (active) | -93.4% (active)
27 | COc1c(F)ccc(C(=O)Nc2ccc3nc(NC(=O)C4CCCN(S(=O)(=O)C5CC5)C4)sc3c2)c1F (configuration not stated) | -5.4% (active) | -8.29% (active) | 39.5% | 78.7% | 15.2% | 32.2% | 59.8% | 44% | 3.58% (active)
28 | O=C(COc1ccc(NC(=O)Nc2ccc(Cl)c(Cl)c2)cc1)N=Nc1c(O)[nH]c2ccc([N+](=O)[O-])cc12 | 66% | 50% | 59.5% | 15.9% | 30.6% | 11.3% | 82.6% | 42.2% | 32.6%
